According to PubChem BioAssay (NCI):
The panel holds about 79,000 compounds, 15% with a hit somewhere; the sample as a whole holds those more often. Values without a mark were called inactive. The source made the active and inactive calls. No stated cut-off is given here; in the data, active means growth inhibition above about 70%; inactive means the rest.

Assay: NCI Yeast Anticancer Drug Screen. Data for the rad50 strain (AID 155);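 further: 0% = growth of vehicle-only cultures of the same strain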
Settings: S. cerevisiae rad50 strain growth inhibition; at 1.2 µM; stronger effect = higher value
Summary of the method: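 Inhibition values express reduced yeast growth in compound-treated cultures relative to vehicle-treated controls.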

| SMILES | growth inhibition [%] |
| --- | --- |
| CC(C)c1ccccc1NC(=O)/C(Cl)=C(\Cl)C(=O)O | 0 |
| O=[N+]([O-])C(=C(Sc1ccccc1)Sc1ccccc1)C(Cl)=C(Cl)Cl | 4 |
| C(=C\c1ccccc1)/COc1ccccc1C(N1CCOCC1)n1nc2ccccc2n1 (centres undefined) | -6 |
| O=C1C(Nc2ccccc2)=C(Oc2ccccc2)C(=O)c2ccccc21 | -6 |
| CCN(CC)CCN1C(=O)c2cccc3cc(OC)cc(c23)C1=O | 4 |
| CN(C)Cc1cc(N=Nc2ccc(Cl)cc2)cc(CN(C)C)c1O | 9 |

Same assay, conditions: S. cerevisiae rad50 strain growth inhibition; at 3.7 µM; stronger effect = higher value

| SMILES | growth inhibition |
| --- | --- |
| O=CC=C(c1ccccc1)c1ccccc1 | 5% |
| FC(F)(F)c1nc2nc(Cl)c(Cl)nc2n1CCCN1CCOCC1 | 13% |
| BrCC[P+](c1ccccc1)(c1ccccc1)c1ccccc1 | -30% |
| N#CSc1ccc(S(N)(=O)=O)cc1 | -39% |
| O=[N+]([O-])c1ccc2nc3ccccc3cc2c1 | 22% |
| O=C(NC(Nc1ccc(F)c(Cl)c1)(C(F)(F)F)C(F)(F)F)C(C(F)(F)F)C(F)(F)F | 17% |
| O=C(/C=C\c1ccc(Cl)cc1Cl)c1cccs1 | -2% |
| O=C(NCCCCNCCCNC(=O)c1cc(-c2ccccc2)nc2ccccc12)c1cc(-c2ccccc2)nc2ccccc12 | -5% |
| NC(=NCc1ccccc1)N/N=C\c1ccnc2ccccc12 | 2% |
| CCCCN(CCCC)CCSc1ccc(Cl)cc1 | -20% |
| COc1cc(C2C3=C(COC3=O)Oc3cc4c(cc32)OCO4)ccc1O (centres undefined) | 5% |
| C#CCCCc1ccccc1 | -45% |
| CCc1ccc(NS(=O)(=O)c2ccccc2)c([N+](=O)[O-])c1 | 5% |
| COc1ccc(C2c3cc4c(cc3OC(C)(O)C2C)OCO4)c(OC)c1 (centres undefined) | 1% |
| COC(=O)c1ccc(CCC2=CC(=O)C(Br)=CC2=O)cc1 | 14% |
| NNC(=O)CCc1ccc2ccc3ccccc3c2c1 | -4% |
| Cn1c2ccccc2c(=O)c2cc(NC(=O)CCCCC(=O)Nc3ccc4c(c3)c(=O)c3ccccc3n4C)ccc21 | 11% |
| CC(CC(C)(C)[N+](C)(C)C)[N+](C)(C)C (centres undefined) | 1% |
| CC1CCN(CCC(=O)c2ccc(Cl)cc2)CC1 | 19% |
| CCCCCCCCCCCCCCC(C(=O)[O-])[n+]1ccccc1 (centres undefined) | 9% |

| SMILES | growth inhibition |
| --- | --- |
| CNC1C(OC2C(OC3C(O)C(O)C(N=C(N)N)C(O)C3N=C(N)N)OC(C)C2(O)CO)OC(CO)C(O)C1O (centres undefined) | 7% |
| O=C(O)c1ccccc1-c1ccccc1C(=O)Nc1ccc2c(c1)Cc1ccccc1-2 | 6% |
| O=[N+]([O-])c1cccc2nc3ccccc3c(NCCCN3CCOCC3)c12 | 94% (active) |
| C=CC(C)(O)CCC1C(=C)C(O)CC2C(C)(C)CCCC12C (centres undefined) | 19% |
| CN1c2ccc(Cl)cc2C(=O)NC1c1ccc([N+](=O)[O-])s1 (centres undefined) | 39% |
| [O-][n+]1c2ccc(O)cc2nc2ccc(Br)cc21 | 18% |
| O=C1c2ccccc2-c2nc3ccccc3nc21 | -15% |
| CCCCN1C(=O)N(c2ccc(OCC)cc2)C2N(CCCC)C1C(C)(C)C2(C)C (centres undefined) | -18% |
| CO[C@H]1C[C@](C)(O)Cc2cc3c(c(O)c21)C(=O)c1c(O)cc2c(c1C3=O)O[C@@H]1O[C@@]2(C)[C@H](O)[C@@H](N(C)C)[C@@H]1O | -7% |
| COc1cc2c(cc1[N+](=O)[O-])C(=O)C(Br)(Br)CCC2 | 50% |
| O=C1OC(CCl)CN1/N=C/c1ccc([N+](=O)[O-])o1 (centres undefined) | -8% |
| CN(C)CCOc1ccc2c(c1)C/C(=C/c1ncc([N+](=O)[O-])n1C)C2=O | 47% |
| CCCCCCCCCCCCCCCCCCN(C)CC(COP(=O)([O-])OCC[N+](C)(C)C)OC (centres undefined) | 18% |
| CC(C)c1ccccc1NC(=O)/C(Cl)=C(\Cl)C(=O)O | 0% |
| O=[N+]([O-])C(=C(Sc1ccccc1)Sc1ccccc1)C(Cl)=C(Cl)Cl | 8% |
| C(=C\c1ccccc1)/COc1ccccc1C(N1CCOCC1)n1nc2ccccc2n1 (centres undefined) | -21% |
| O=C1C(Nc2ccccc2)=C(Oc2ccccc2)C(=O)c2ccccc21 | -11% |
| CCN(CC)CCN1C(=O)c2cccc3cc(OC)cc(c23)C1=O | 43% |
| CN(C)Cc1cc(N=Nc2ccc(Cl)cc2)cc(CN(C)C)c1O | 7% |

Same assay, conditions: S. cerevisiae rad50 strain growth inhibition; at 5.0 µM (retest, dose inferred, filed as 0.5); stronger effect = higher value

| SMILES | growth inhibition |
| --- | --- |
| O=CC=C(c1ccccc1)c1ccccc1 | 41% |
| FC(F)(F)c1nc2nc(Cl)c(Cl)nc2n1CCCN1CCOCC1 | 29% |
| BrCC[P+](c1ccccc1)(c1ccccc1)c1ccccc1 | 19% |
| N#CSc1ccc(S(N)(=O)=O)cc1 | 51% |
| O=[N+]([O-])c1ccc2nc3ccccc3cc2c1 | -16% |
| O=C(NC(Nc1ccc(F)c(Cl)c1)(C(F)(F)F)C(F)(F)F)C(C(F)(F)F)C(F)(F)F | 28% |
| O=C(/C=C\c1ccc(Cl)cc1Cl)c1cccs1 | 0% |
| O=C(NCCCCNCCCNC(=O)c1cc(-c2ccccc2)nc2ccccc12)c1cc(-c2ccccc2)nc2ccccc12 | -29% |
| NC(=NCc1ccccc1)N/N=C\c1ccnc2ccccc12 | -2% |
| CCCCN(CCCC)CCSc1ccc(Cl)cc1 | 2% |
| COc1cc(C2C3=C(COC3=O)Oc3cc4c(cc32)OCO4)ccc1O (centres undefined) | 95% (active) |
| C#CCCCc1ccccc1 | -13% |
| CCc1ccc(NS(=O)(=O)c2ccccc2)c([N+](=O)[O-])c1 | 2% |
| COc1ccc(C2c3cc4c(cc3OC(C)(O)C2C)OCO4)c(OC)c1 (centres undefined) | 2% |
| COC(=O)c1ccc(CCC2=CC(=O)C(Br)=CC2=O)cc1 | 12% |
| NNC(=O)CCc1ccc2ccc3ccccc3c2c1 | -13% |
| Cn1c2ccccc2c(=O)c2cc(NC(=O)CCCCC(=O)Nc3ccc4c(c3)c(=O)c3ccccc3n4C)ccc21 | 9% |
| CC(CC(C)(C)[N+](C)(C)C)[N+](C)(C)C (centres undefined) | 25% |
| CC1CCN(CCC(=O)c2ccc(Cl)cc2)CC1 | 5% |
| CCCCCCCCCCCCCCC(C(=O)[O-])[n+]1ccccc1 (centres undefined) | 9% |

| SMILES | growth inhibition |
| --- | --- |
| CNC1C(OC2C(OC3C(O)C(O)C(N=C(N)N)C(O)C3N=C(N)N)OC(C)C2(O)CO)OC(CO)C(O)C1O (centres undefined) | -19% |
| O=C(O)c1ccccc1-c1ccccc1C(=O)Nc1ccc2c(c1)Cc1ccccc1-2 | 0% |
| O=[N+]([O-])c1cccc2nc3ccccc3c(NCCCN3CCOCC3)c12 | 85% (active) |
| C=CC(C)(O)CCC1C(=C)C(O)CC2C(C)(C)CCCC12C (centres undefined) | 36% |
| CN1c2ccc(Cl)cc2C(=O)NC1c1ccc([N+](=O)[O-])s1 (centres undefined) | 9% |
| [O-][n+]1c2ccc(O)cc2nc2ccc(Br)cc21 | 36% |
| O=C1c2ccccc2-c2nc3ccccc3nc21 | 80% (active) |
| CCCCN1C(=O)N(c2ccc(OCC)cc2)C2N(CCCC)C1C(C)(C)C2(C)C (centres undefined) | 0% |
| CO[C@H]1C[C@](C)(O)Cc2cc3c(c(O)c21)C(=O)c1c(O)cc2c(c1C3=O)O[C@@H]1O[C@@]2(C)[C@H](O)[C@@H](N(C)C)[C@@H]1O | -11% |
| COc1cc2c(cc1[N+](=O)[O-])C(=O)C(Br)(Br)CCC2 | 8% |
| O=C1OC(CCl)CN1/N=C/c1ccc([N+](=O)[O-])o1 (centres undefined) | 19% |
| CN(C)CCOc1ccc2c(c1)C/C(=C/c1ncc([N+](=O)[O-])n1C)C2=O | 33% |
| CCCCCCCCCCCCCCCCCCN(C)CC(COP(=O)([O-])OCC[N+](C)(C)C)OC (centres undefined) | 17% |
| CC(C)c1ccccc1NC(=O)/C(Cl)=C(\Cl)C(=O)O | 0% |
| O=[N+]([O-])C(=C(Sc1ccccc1)Sc1ccccc1)C(Cl)=C(Cl)Cl | 5% |
| C(=C\c1ccccc1)/COc1ccccc1C(N1CCOCC1)n1nc2ccccc2n1 (centres undefined) | -9% |
| O=C1C(Nc2ccccc2)=C(Oc2ccccc2)C(=O)c2ccccc21 | -1% |
| CCN(CC)CCN1C(=O)c2cccc3cc(OC)cc(c23)C1=O | 31% |
| CN(C)Cc1cc(N=Nc2ccc(Cl)cc2)cc(CN(C)C)c1O | -15% |
